Assays:
Assay in all cases: PBM binding z-score (relative to random genomic background probes); higher = stronger binding; sequences stand for … in GC…GCGATTGACAGCGTAGAATGAAGG
[1] = tested on: PPARg:RXRa DBDmut IVT, anti-RXR (DBD mutation: RXRa K156A/R161A, NR concentration 270 nM, RXRa partner concentration 90 nM)
In short: (§1)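 Ligand-free nuclear receptor dimers were applied to custom Agilent 4×180K protein-binding microarrays whose double-stranded probes carried direct-repeat seeds, single-nucleotide variants, half-site ablations and random human genomic background sequences in 34-nt variable regions. Incubation lasted 1 h. Binding z-scores were computed against the random background probes from regression-normalized fluorescence.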

[2] = tested on: PPARg:RXRa IVT, anti-PPARg (NR concentration 270 nM, RXRa partner concentration 90 nM)
In short: as §1

[3] = tested on: PPARg DBDmut:RXRa IVT, anti-PPARg (DBD mutation: PPARg1 K132A/R137A, NR concentration 270 nM, RXRa partner concentration 90 nM)
In short: as §1

[4] = tested on: PPARg DBDmut IVT, anti-PPARg (DBD mutation: PPARg1 K132A/R137A, NR concentration 270 nM)
In short: as §1

[5] = tested on: PPARg homodimer (NR concentration 180 nM)
In short: as §1

[6] = tested on: PXR:RXRa (NR concentration 270 nM, RXRa partner concentration 90 nM)
In short: as §1

[7] = tested on: PXR homodimer (NR concentration 270 nM)
In short: as §1

[8] = tested on: RARa:RXR (NR concentration 270 nM, RXRa partner concentration 90 nM)
In short: as §1

[9] = tested on: RARa homodimer (NR concentration 270 nM)
In short: as §1

[10] = tested on: RARb:RXRa (NR concentration 270 nM, RXRa partner concentration 90 nM)
In short: as §1

CCTACTGGGGCATAAGGTTACCATAAGCCAGCCC
PBM binding z-score [1]: 4.53
PBM binding z-score [2]: 5.02
PBM binding z-score [3]: 0.0293
PBM binding z-score [4]: -0.184
PBM binding z-score [5]: 1.28
PBM binding z-score [6]: 0.306
PBM binding z-score [7]: 0.0136
PBM binding z-score [8]: 1.42
PBM binding z-score [9]: 0.103
PBM binding z-score [10]: 1.74

CATGCTAGGTCATGGTCAGCTAATCTACAGTATG
PBM binding z-score [1]: 3.61
PBM binding z-score [2]: 3.51
PBM binding z-score [3]: 0.62
PBM binding z-score [4]: 0.712
PBM binding z-score [5]: 1.58
PBM binding z-score [6]: 1.4
PBM binding z-score [7]: -0.662
PBM binding z-score [8]: 2.58
PBM binding z-score [9]: 0.163
PBM binding z-score [10]: 3.92

CCTGCTATGTCAATGGTCAGCTAAAGCAGCTCGC
PBM binding z-score [1]: 0.388
PBM binding z-score [2]: 0.02
PBM binding z-score [3]: -1.09
PBM binding z-score [4]: -1.11
PBM binding z-score [5]: -0.369
PBM binding z-score [6]: -0.209
PBM binding z-score [7]: -0.703
PBM binding z-score [8]: -0.142
PBM binding z-score [9]: -0.762
PBM binding z-score [10]: 0.77

ACTAGTTGGTCAGCTGAGGACACACACAATTCGG
PBM binding z-score [1]: 0.766
PBM binding z-score [2]: 1
PBM binding z-score [3]: 0.592
PBM binding z-score [4]: 0.377
PBM binding z-score [5]: 0.0418
PBM binding z-score [6]: 1.38
PBM binding z-score [7]: 0.241
PBM binding z-score [8]: 1.05
PBM binding z-score [9]: 0.18
PBM binding z-score [10]: 1.52

GCTTACGGGTCAAAGGTGATAGCATGAATAGAAT
PBM binding z-score [1]: 5.42
PBM binding z-score [2]: 5.3
PBM binding z-score [3]: 1.11
PBM binding z-score [4]: 0.857
PBM binding z-score [5]: 2.81
PBM binding z-score [6]: 4.78
PBM binding z-score [7]: -0.0532
PBM binding z-score [8]: 6.93
PBM binding z-score [9]: 0.406
PBM binding z-score [10]: 4.09

TTGCCTAGGTCATGGGCCAGTATACCACGCGAAC
PBM binding z-score [1]: 1.44
PBM binding z-score [2]: 3.33
PBM binding z-score [3]: 0.457
PBM binding z-score [4]: 0.0191
PBM binding z-score [5]: 0.932
PBM binding z-score [6]: 1.95
PBM binding z-score [7]: -0.21
PBM binding z-score [8]: 2.8
PBM binding z-score [9]: -0.254
PBM binding z-score [10]: 4.07

ACTAGTTGGTCGGCTGAGGTCACACACAATTCGG
PBM binding z-score [1]: 0.828
PBM binding z-score [2]: 2.09
PBM binding z-score [3]: 0.508
PBM binding z-score [4]: 0.979
PBM binding z-score [5]: 2.33
PBM binding z-score [6]: 5
PBM binding z-score [7]: 2.11
PBM binding z-score [8]: 4.72
PBM binding z-score [9]: 1.23
PBM binding z-score [10]: 3.08

TTACCAAGGTGAAGGTGGTTGATCCCTCTGTAGA
PBM binding z-score [1]: 1.73
PBM binding z-score [2]: 2.52
PBM binding z-score [3]: -0.348
PBM binding z-score [4]: -0.272
PBM binding z-score [5]: 0.43
PBM binding z-score [6]: 0.325
PBM binding z-score [7]: -0.346
PBM binding z-score [8]: 0.45
PBM binding z-score [9]: -0.245
PBM binding z-score [10]: 1.37

AGAATGAGGTTAATATCAGGGAAACAGAATACAT
PBM binding z-score [1]: 2.82
PBM binding z-score [2]: 2.7
PBM binding z-score [3]: 1.02
PBM binding z-score [4]: 0.794
PBM binding z-score [5]: 0.975
PBM binding z-score [6]: 1.2
PBM binding z-score [7]: 0.575
PBM binding z-score [8]: 1.74
PBM binding z-score [9]: 1.04
PBM binding z-score [10]: 1.55

TCTCGGAGGACACGAGGGTCAGAGCTTTCCAGAG
PBM binding z-score [1]: 1.25
PBM binding z-score [2]: 0.292
PBM binding z-score [3]: -0.358
PBM binding z-score [4]: -0.909
PBM binding z-score [5]: 0.294
PBM binding z-score [6]: 0.835
PBM binding z-score [7]: -0.16
PBM binding z-score [8]: 1.46
PBM binding z-score [9]: -0.665
PBM binding z-score [10]: 2.38

CCTACTGGGCCACGAAATGTCATTGATTCAGTGA
PBM binding z-score [1]: 6.24
PBM binding z-score [2]: 5.34
PBM binding z-score [3]: 0.216
PBM binding z-score [4]: -0.527
PBM binding z-score [5]: 0.759
PBM binding z-score [6]: -0.308
PBM binding z-score [7]: -0.533
PBM binding z-score [8]: 0.0426
PBM binding z-score [9]: -0.591
PBM binding z-score [10]: 0.57

TTACCACGGTGAGCTGAGGTCGTTGATCCAACTC
PBM binding z-score [1]: -0.205
PBM binding z-score [2]: 0.363
PBM binding z-score [3]: -0.296
PBM binding z-score [4]: -0.157
PBM binding z-score [5]: -0.455
PBM binding z-score [6]: 2.07
PBM binding z-score [7]: 0.241
PBM binding z-score [8]: 1.07
PBM binding z-score [9]: -0.639
PBM binding z-score [10]: 0.544

Source: the supplement of paper PMC6555819
